# Measured values from article PMC7862700, “An all-to-all approach to the identification of sequence-specific readers for epigenetic DNA modifications on cytosine”.
# Experiments:
# Test in all cases: DAPPL (digital affinity profiling via proximity ligation, sequencing); 10 mM Tris-HCl pH 7.5, 50 mM NaCl, 1 mM DTT, 4% glycerol, room temperature, 30 min; GST-TFs on glutathione beads, 16-mer random dsDNA library, 0.1% formaldehyde crosslink after washing; high values mean tight binding
# [1] = biological target: T1, FLI1 (Homo sapiens, UniProt Q01543 1-452); conditions: protein: recombinant; tags: N-terminal GST; dsDNA, one strand shown
# T1 sequence: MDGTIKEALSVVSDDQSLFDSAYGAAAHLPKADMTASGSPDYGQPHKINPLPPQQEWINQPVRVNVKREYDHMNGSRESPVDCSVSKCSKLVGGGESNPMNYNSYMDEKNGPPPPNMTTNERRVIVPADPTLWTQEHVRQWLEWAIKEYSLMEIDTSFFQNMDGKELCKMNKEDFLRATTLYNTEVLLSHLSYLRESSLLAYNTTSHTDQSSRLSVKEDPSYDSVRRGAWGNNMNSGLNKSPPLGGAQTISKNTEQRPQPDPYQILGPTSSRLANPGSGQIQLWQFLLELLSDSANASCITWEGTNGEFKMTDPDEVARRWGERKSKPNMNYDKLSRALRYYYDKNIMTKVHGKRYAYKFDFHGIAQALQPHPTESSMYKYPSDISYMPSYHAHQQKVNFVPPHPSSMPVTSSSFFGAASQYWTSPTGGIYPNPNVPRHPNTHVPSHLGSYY
# How it was run: (§1)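 Pools of DNA-barcoded human transcription factors, expressed in yeast as GST fusions on glutathione beads and combined with a tag-only sample, were incubated with 200 nmole of a 16-mer random double-stranded DNA library. Incubation took 30 min at room temperature in Tris/NaCl/DTT/glycerol buffer and was followed by washing, 0.1% formaldehyde crosslinking, proximity ligation (BsaI/T4 ligase, 1 h, 37 °C), PCR amplification and sequencing on an Illumina NextSeq500. Binding signal is the ratio of a hexamer's read frequency for a factor to its frequency for the tag-only sample.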
# [2] = biological target: T2, ELK1 (Homo sapiens, UniProt P19419 1-428); conditions: protein: recombinant; tags: N-terminal GST; dsDNA, one strand shown
# T2 sequence: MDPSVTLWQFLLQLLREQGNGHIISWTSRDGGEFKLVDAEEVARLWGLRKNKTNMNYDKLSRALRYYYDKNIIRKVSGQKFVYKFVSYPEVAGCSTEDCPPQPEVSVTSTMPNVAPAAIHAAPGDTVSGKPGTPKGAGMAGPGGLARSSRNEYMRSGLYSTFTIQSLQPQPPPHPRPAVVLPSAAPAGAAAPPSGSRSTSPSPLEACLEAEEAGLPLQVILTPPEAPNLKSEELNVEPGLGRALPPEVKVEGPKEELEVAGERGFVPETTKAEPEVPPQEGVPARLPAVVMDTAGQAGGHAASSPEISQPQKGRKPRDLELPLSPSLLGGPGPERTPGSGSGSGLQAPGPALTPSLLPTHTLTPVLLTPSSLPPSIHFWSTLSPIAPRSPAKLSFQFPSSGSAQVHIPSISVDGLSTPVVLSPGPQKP
# How it was run: as §1
# [3] = biological target: T3, GABPA (Homo sapiens, UniProt Q06546 1-454); conditions: protein: recombinant; tags: N-terminal GST; dsDNA, one strand shown
# T3 sequence: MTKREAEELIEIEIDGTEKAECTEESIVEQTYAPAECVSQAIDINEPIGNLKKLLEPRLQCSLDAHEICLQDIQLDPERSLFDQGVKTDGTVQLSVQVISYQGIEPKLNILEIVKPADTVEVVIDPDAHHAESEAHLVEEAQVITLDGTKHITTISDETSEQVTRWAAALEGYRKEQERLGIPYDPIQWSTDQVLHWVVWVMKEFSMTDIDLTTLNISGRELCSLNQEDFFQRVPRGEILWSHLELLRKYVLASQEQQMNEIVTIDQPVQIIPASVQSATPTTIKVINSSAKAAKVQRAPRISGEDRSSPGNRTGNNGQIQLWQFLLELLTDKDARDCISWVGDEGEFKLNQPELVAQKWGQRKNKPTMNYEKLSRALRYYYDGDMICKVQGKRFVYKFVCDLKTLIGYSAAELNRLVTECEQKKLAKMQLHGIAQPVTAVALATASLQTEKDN
# How it was run: as §1
# [4] = biological target: T4, ERG (Homo sapiens, UniProt P11308 1-479); conditions: protein: recombinant; tags: N-terminal GST; dsDNA, one strand shown
# T4 sequence: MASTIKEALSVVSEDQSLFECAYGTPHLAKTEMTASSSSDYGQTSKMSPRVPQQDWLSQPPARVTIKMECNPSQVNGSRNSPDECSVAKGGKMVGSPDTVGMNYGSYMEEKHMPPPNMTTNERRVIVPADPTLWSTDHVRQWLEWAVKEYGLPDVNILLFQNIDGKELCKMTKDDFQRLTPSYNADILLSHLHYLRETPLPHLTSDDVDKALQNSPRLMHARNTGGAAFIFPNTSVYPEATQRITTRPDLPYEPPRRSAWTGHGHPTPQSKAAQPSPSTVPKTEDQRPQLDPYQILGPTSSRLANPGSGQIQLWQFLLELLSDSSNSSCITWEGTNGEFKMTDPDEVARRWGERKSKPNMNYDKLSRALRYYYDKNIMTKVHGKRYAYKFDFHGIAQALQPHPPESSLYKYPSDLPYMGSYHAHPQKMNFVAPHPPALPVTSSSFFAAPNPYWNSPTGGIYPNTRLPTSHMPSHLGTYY
# How it was run: as §1
# [5] = biological target: ELF1 (Homo sapiens, UniProt P32519 1-619); conditions: protein: recombinant; tags: N-terminal GST; dsDNA, one strand shown
# Chain of ELF1 (P32519 whole entry): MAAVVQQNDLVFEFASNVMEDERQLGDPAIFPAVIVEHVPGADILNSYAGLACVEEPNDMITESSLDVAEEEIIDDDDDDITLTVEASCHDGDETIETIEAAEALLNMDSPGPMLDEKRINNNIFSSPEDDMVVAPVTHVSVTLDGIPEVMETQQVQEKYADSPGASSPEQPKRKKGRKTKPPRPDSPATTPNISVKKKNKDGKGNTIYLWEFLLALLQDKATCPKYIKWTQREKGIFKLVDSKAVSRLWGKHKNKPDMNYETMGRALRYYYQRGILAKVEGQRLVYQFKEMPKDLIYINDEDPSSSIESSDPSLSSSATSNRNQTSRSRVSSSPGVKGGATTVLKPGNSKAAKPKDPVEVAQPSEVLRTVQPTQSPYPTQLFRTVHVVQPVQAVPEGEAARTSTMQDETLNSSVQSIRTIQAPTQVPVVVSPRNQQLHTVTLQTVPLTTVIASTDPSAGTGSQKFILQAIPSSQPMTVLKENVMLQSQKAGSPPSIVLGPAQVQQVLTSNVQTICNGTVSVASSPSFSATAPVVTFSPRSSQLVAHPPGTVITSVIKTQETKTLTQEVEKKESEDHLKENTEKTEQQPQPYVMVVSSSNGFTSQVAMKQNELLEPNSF
# How it was run: as §1
# [6] = biological target: T5, EHF (Homo sapiens, UniProt Q9NZC4 1-300); conditions: protein: recombinant; tags: N-terminal GST; dsDNA, one strand shown
# T5 sequence: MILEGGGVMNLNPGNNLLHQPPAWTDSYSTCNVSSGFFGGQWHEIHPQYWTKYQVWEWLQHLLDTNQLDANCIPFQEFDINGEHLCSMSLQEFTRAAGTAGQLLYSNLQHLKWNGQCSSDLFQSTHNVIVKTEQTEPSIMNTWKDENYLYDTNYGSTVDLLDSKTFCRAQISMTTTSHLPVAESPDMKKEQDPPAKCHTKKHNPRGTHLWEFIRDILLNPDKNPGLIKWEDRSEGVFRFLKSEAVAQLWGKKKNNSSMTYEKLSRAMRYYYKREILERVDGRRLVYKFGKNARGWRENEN
# How it was run: as §1
# [7] = biological target: SPI1 (Homo sapiens, UniProt P17947 1-270); conditions: protein: recombinant; tags: N-terminal GST; dsDNA, one strand shown
# How it was run: as §1
# [8] = biological target: SPIB (Homo sapiens, UniProt Q01892 1-262); conditions: protein: recombinant; tags: N-terminal GST; dsDNA, one strand shown
# Chain of SPIB (Q01892 whole entry): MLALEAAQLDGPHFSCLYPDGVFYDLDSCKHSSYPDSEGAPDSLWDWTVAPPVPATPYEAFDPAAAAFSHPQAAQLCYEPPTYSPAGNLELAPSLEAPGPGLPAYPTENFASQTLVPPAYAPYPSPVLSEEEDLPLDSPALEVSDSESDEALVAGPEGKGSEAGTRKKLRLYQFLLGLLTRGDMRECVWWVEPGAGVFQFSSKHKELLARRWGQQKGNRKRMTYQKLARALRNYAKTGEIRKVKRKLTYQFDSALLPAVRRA
# How it was run: as §1
# [9] = biological target: T6, ELK3 (Homo sapiens, UniProt P41970 1-407); conditions: protein: recombinant; tags: N-terminal GST; dsDNA, one strand shown
# T6 sequence: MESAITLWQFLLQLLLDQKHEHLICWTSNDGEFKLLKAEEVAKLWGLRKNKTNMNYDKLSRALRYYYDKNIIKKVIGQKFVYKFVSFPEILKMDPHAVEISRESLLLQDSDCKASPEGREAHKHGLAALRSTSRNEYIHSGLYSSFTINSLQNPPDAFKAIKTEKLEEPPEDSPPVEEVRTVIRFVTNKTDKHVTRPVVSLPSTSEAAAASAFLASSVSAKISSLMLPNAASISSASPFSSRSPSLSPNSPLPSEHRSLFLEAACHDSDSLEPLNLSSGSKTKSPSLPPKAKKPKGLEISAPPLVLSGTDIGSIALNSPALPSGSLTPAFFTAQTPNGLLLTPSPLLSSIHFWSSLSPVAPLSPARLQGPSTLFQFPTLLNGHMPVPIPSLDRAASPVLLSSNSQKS
# How it was run: as §1
# [10] = biological target: T7, FEV (Homo sapiens, UniProt Q99581 1-238); conditions: protein: recombinant; tags: N-terminal GST; dsDNA, one strand shown
# T7 sequence: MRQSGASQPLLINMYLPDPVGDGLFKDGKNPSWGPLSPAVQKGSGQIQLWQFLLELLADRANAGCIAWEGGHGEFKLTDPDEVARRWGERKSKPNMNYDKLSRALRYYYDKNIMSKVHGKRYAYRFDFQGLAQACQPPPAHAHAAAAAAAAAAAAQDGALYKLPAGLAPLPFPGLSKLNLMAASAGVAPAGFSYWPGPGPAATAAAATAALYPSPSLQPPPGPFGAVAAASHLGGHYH
# How it was run: as §1
# [11] = biological target: ETV5 (Homo sapiens, UniProt P41161 1-510); conditions: protein: recombinant; tags: N-terminal GST; dsDNA, one strand shown
# Chain of ETV5 (P41161 whole entry): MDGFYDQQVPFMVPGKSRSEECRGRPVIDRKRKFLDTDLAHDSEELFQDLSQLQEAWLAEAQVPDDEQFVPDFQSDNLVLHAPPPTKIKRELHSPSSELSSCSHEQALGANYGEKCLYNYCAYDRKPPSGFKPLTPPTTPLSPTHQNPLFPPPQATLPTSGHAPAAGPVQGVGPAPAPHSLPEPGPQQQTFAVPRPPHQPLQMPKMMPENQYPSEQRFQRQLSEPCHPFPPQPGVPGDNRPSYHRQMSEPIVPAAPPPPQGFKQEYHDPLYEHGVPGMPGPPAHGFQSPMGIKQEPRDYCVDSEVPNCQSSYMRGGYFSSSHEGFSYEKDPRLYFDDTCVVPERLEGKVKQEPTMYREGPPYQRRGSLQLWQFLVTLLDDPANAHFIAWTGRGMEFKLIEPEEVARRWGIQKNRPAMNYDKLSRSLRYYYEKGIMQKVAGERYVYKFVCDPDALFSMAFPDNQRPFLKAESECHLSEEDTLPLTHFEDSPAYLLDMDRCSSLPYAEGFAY
# How it was run: as §1
# [12] = biological target: HSF1 (Homo sapiens, UniProt Q00613 1-529); conditions: protein: recombinant; tags: N-terminal GST; chain copies: 3; dsDNA, one strand shown
# Chain of HSF1 (Q00613 whole entry): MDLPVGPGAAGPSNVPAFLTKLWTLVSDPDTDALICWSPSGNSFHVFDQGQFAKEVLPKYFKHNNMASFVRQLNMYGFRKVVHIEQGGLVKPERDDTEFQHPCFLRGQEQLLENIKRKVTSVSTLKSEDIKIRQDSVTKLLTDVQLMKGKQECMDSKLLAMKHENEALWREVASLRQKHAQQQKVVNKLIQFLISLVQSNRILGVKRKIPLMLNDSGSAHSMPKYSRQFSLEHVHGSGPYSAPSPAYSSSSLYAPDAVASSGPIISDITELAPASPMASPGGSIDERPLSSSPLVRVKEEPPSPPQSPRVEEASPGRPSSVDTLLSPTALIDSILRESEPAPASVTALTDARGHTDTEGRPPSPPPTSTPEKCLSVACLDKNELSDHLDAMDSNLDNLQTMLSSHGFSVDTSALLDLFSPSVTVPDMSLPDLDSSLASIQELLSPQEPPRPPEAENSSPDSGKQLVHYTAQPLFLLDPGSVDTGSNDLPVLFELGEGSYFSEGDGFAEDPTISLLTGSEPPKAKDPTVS
# How it was run: as §1
# [13] = biological target: T8, SPIC (Homo sapiens, UniProt Q8N5J4 1-248); conditions: protein: recombinant; tags: N-terminal GST; dsDNA, one strand shown
# T8 sequence: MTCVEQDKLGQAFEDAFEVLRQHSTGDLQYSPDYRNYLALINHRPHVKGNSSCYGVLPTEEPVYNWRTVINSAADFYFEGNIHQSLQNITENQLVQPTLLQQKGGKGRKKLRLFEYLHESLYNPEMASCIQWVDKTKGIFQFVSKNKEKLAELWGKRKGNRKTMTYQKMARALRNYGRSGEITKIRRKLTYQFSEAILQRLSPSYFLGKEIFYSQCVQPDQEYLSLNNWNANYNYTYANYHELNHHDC
# How it was run: as §1
# [14] = biological target: ELF4 (Homo sapiens, UniProt Q99607 1-663); conditions: protein: recombinant; tags: N-terminal GST; dsDNA, one strand shown
# Chain of ELF4 (Q99607 whole entry): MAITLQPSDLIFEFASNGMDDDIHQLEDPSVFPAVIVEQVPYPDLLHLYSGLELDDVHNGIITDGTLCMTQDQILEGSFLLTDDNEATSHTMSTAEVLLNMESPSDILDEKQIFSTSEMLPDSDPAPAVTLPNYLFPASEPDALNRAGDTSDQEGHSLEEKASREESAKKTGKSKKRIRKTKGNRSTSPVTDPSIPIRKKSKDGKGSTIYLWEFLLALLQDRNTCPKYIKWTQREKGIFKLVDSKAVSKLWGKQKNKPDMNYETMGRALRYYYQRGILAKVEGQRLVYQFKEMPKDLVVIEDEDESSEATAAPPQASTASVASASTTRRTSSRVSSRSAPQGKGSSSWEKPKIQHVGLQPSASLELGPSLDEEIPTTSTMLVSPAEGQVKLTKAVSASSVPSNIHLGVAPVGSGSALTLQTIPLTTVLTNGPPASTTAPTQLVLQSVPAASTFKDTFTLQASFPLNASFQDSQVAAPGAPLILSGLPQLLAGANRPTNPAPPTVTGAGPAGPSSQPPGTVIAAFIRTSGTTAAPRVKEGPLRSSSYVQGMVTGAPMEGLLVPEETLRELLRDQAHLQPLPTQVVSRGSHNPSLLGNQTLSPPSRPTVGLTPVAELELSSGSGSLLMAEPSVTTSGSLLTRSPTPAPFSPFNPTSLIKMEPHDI
# How it was run: as §1
# [15] = biological target: T9, ELK4 (Homo sapiens, UniProt P28324-2 1-405); conditions: protein: recombinant; tags: N-terminal GST; dsDNA, one strand shown
# T9 sequence: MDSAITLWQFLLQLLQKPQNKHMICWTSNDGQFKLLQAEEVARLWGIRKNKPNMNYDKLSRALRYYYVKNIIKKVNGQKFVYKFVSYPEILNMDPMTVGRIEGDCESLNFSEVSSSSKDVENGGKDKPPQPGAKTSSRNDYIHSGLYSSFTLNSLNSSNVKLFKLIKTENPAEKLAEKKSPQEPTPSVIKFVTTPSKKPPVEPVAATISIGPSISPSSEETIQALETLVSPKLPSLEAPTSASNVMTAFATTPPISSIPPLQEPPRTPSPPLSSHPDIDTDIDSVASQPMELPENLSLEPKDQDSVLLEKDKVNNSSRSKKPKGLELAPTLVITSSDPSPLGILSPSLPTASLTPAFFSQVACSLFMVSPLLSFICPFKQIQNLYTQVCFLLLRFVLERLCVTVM
# How it was run: as §1
# [16] = biological target: T10, ETV2 (Homo sapiens, UniProt O00321 1-342); conditions: protein: recombinant; tags: N-terminal GST; dsDNA, one strand shown
# T10 sequence: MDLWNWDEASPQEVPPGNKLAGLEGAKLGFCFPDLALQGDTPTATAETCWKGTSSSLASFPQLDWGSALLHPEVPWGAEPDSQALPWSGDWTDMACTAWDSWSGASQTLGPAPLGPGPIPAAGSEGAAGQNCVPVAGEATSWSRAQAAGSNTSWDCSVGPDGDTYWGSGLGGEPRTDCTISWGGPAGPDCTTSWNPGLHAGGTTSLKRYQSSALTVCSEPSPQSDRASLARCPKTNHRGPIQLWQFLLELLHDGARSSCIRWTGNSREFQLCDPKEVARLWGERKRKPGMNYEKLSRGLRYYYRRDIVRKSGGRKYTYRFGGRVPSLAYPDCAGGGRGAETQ
# How it was run: as §1
# [17] = biological target: T11, ELF3 (Homo sapiens, UniProt P78545 1-371); conditions: protein: recombinant; tags: N-terminal GST; dsDNA, one strand shown
# T11 sequence: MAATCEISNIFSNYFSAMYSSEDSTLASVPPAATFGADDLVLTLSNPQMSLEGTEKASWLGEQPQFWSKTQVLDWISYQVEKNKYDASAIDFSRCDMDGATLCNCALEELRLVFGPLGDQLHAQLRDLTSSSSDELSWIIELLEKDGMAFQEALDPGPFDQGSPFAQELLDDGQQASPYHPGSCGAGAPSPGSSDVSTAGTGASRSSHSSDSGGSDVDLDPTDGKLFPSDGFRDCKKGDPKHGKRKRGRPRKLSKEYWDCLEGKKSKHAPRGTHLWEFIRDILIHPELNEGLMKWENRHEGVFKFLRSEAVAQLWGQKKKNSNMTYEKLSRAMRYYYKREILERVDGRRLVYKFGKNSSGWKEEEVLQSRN
# How it was run: as §1
# [18] = biological target: CRX (Homo sapiens, UniProt O43186 1-299); conditions: protein: recombinant; tags: N-terminal GST; dsDNA, one strand shown
# Chain of CRX (O43186 whole entry): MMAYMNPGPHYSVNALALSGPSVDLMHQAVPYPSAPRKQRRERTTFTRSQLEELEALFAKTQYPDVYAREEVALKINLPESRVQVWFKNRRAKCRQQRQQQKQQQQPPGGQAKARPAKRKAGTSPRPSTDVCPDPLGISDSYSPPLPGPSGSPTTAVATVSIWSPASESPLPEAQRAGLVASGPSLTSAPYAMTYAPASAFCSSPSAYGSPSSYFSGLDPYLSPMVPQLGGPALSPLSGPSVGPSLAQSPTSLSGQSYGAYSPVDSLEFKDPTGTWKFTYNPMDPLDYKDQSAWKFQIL
# How it was run: as §1
# [19] = biological target: ETV1 (Homo sapiens, UniProt P50549 1-477); conditions: protein: recombinant; tags: N-terminal GST; dsDNA, one strand shown
# Chain of ETV1 (P50549 whole entry): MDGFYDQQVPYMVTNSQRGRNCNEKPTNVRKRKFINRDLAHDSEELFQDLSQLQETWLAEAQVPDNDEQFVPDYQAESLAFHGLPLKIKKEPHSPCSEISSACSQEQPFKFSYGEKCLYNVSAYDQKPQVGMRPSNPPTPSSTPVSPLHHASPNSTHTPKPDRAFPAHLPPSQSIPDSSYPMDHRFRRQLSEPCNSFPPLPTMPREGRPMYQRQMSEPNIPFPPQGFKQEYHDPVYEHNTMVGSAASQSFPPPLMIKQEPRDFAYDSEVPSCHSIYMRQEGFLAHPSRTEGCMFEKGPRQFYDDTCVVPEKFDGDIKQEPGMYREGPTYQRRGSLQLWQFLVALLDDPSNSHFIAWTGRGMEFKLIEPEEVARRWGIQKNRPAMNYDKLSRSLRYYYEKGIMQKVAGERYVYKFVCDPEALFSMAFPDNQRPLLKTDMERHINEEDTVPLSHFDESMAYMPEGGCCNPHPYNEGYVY
# How it was run: as §1
sequence,measurement,setting,value
ATTCTA,binding signal,[1],"1.34 fold enrichment (6-mer frequency, TF over GST control)"
same,binding signal,[2],"1.21 fold enrichment (6-mer frequency, TF over GST control)"
same,binding signal,[3],"1.29 fold enrichment (6-mer frequency, TF over GST control)"
same,binding signal,[4],"1.23 fold enrichment (6-mer frequency, TF over GST control)"
same,binding signal,[5],"1.3 fold enrichment (6-mer frequency, TF over GST control)"
same,binding signal,[6],"1.21 fold enrichment (6-mer frequency, TF over GST control)"
same,binding signal,[7],"1.23 fold enrichment (6-mer frequency, TF over GST control)"
same,binding signal,[8],"1.22 fold enrichment (6-mer frequency, TF over GST control)"
same,binding signal,[9],"1.18 fold enrichment (6-mer frequency, TF over GST control)"
same,binding signal,[10],"1.14 fold enrichment (6-mer frequency, TF over GST control)"
same,binding signal,[11],"1.16 fold enrichment (6-mer frequency, TF over GST control)"
same,binding signal,[12],"3.09 fold enrichment (6-mer frequency, TF over GST control)"
same,binding signal,[13],"1.26 fold enrichment (6-mer frequency, TF over GST control)"
same,binding signal,[14],"1.2 fold enrichment (6-mer frequency, TF over GST control)"
same,binding signal,[15],"1.32 fold enrichment (6-mer frequency, TF over GST control)"
same,binding signal,[16],"1.26 fold enrichment (6-mer frequency, TF over GST control)"
same,binding signal,[17],"1.24 fold enrichment (6-mer frequency, TF over GST control)"
same,binding signal,[18],"1.84 fold enrichment (6-mer frequency, TF over GST control)"
same,binding signal,[19],"1.2 fold enrichment (6-mer frequency, TF over GST control)"
